Compound activity from PubChem BioAssay.
Marburg entry – inhibitors of Marburg virus binding or entry into cells | Marburg virus pseudotype entry/binding inhibition, cell-based | AID 720532 | hit rate 6.5% among 18,000 | Potency, µM (top dose mostly 49.2 µM), usual class: inhibitors
LASV entry inh – Lassa virus entry inhibition | Lassa virus pseudotyped entry inhibition, cell-based qHTS | hit rate 4.1% among 18,000 | Potency, µM (top dose mostly 49.2 µM), actives largely listed as inhibitors
Each line names hits and unclear results; the compound was inactive in the other large screens; ! = a repeat was not active. A selection: hits, their analogues and other compounds. The true share with any hit is near 8.6%. Calls follow the shape of the full dose curve; tested in HEK293 cells.

CC(=O)OC[C@H]1O[C@H](CC=NOC[C@@H](O)COCc2ccco2)C=C[C@H]1OC(C)=O	none
O=C1CC[C@]2(O)[C@H]3Cc4ccc(O)c5c4[C@@]2(CCN3CC2CC2)[C@@H]1O5	none
COc1cccc([C@H]2Oc3ccc(OC)cc3C(=NO[C@@H](C)CN3CCCCc4nc(C)c(C)cc43)[C@H]2O)c1	none
O=C(OCc1cn([C@H]2C[C@H](c3ccccc3)N(C(=O)C3CCCCC3)C[C@H]2O)nn1)c1ccccc1	none
CO[C@@H]1[C@@H](O[C@@H]2O[C@H](C)[C@@H](O[C@H]3C[C@@](C)(O)[C@@H](OC(=O)CC(C)C)[C@H](C)O3)[C@H](N(C)C)[C@H]2O)[C@@H](CC=O)C[C@@H](C)C(=O)/C=C/C2OC2C[C@@H](C)OC(=O)C[C@H]1OC(C)=O (stereo partly drawn)	Marburg entry 12.6µM, LASV entry inh inconclusive
CC1CCC2C(C)C(=O)OC3O[C@]4(C)CCC1[C@@]32OO4 (stereo partly drawn)	none
COC(=O)N1CCN(C(=O)Cc2ccc(Cl)c(Cl)c2)C(CN2CCCC2)C1 (stereo not drawn)	Marburg entry inconclusive
COC(=O)C1=C(C(=O)OC)[C@@H]2Nc3ccccc3[C@@]23C[C@@H](C(=O)OC)N(C(=O)Nc2ccccc2F)C3=N1	none
C[C@@H]1[C@@H]2Cc3ccc(O)cc3[C@@]1(C)CCN2CC1CC1	none
CC(=O)Oc1ccc2c(c1OC(C)=O)OCC1(O)Cc3c(cc(OC(C)=O)c(OC(C)=O)c3OC(C)=O)C21 (stereo not drawn)	Marburg entry 7.94µM
CCCC=Cc1ccc(CN2C(C(C)C)C(=O)N(Cc3cn(CCC4OCCO4)nn3)CCS2(=O)=O)cc1 (stereo not drawn)	none (no result: LASV entry inh)
CC(C)(C)C1(O)CCN2CC3c4ccccc4CCc4cccc(c43)C2C1 (stereo not drawn)	Marburg entry 28.2µM, LASV entry inh inconclusive
OC(C#CCN1CCCC1)(c1ccccc1)c1ccccc1	none
CCN1C(=O)N(S(=O)(=O)c2ccc(C)cc2)C(c2ccccc2)C(C(=O)OC)=C1C (stereo not drawn)	none
C[C@@H]1CC[C@H]2C(=O)N(Cc3ccc(Cl)cc3)C[C@@H](O)CN2[C@H]1c1cccc(Br)c1	none
CC(=O)OC[C@H]1O[C@H](C#Cc2ccccc2Cl)C=C[C@H]1OC(C)=O	none
O=C1NCCN1CCN1CCC(c2cn(-c3ccc(F)cc3)c3ccc(Cl)cc23)CC1	Marburg entry 11.2µM, LASV entry inh 22.4µM
COc1cc(C(C)=O)ccc1OCCCN1CCC(c2noc3cc(F)ccc23)CC1	Marburg entry 6.31µM
C[C@H]1CN(C2CCCCC2)C(=O)[C@H]1CC(=O)Nc1ccccc1	none
COc1cccc2c1C(=O)c1c(O)c3c(c(O)c1C2=O)C[C@@](O)(C(=O)CO)C[C@@H]3OC1C[C@@H](N)[C@H](O)[C@H](C)O1 (stereo partly drawn)	Marburg entry 0.891µM, LASV entry inh inconclusive
C#CCCCON=C1C[C@@H](O)[C@H](O)[C@H]2[C@@H]3C(=O)N(Cc4ccccc4)C(=O)[C@@H]3CC[C@H]12	none
C=CC[C@H]1C(=O)N2[C@@H](C[C@@H](C)[C@@H]2c2ccccc2)[C@@H](CC=C)C(=O)N2[C@H]1C[C@@H](C)[C@@H]2c1ccccc1	Marburg entry inconclusive
C=C(C(C)=O)C(O)C=Cc1ccco1 (stereo not drawn)	none
COc1cc2c(C=O)c3c4c(cc(OC)c(OC)c4c2cc1OC)CCN3C	Marburg entry inconclusive, LASV entry inh 16µM
C#CCN1CC(=O)N(COC(=O)C2C(C=C(C)C)C2(C)C)C1=O (stereo not drawn)	none
CN(Cc1cnc2nc(N)nc(N)c2n1)c1ccc(C(=O)N[C@@H](CCC(=O)O)C(=O)O)cc1	none
Clc1ccc2nc(-c3ccccc3)[nH]c2c1	none
COCc1ccc(CN2CCOc3c(O)cc(-c4cc(C)c5ccc(F)cc5n4)cc3C2)o1	LASV entry inh inconclusive
O=S1CCN(Cc2ccc(-c3ccc4ncnc(Nc5ccc(OCc6ccccc6)c(Cl)c5)c4c3)o2)CC1	Marburg entry inconclusive
CCOC(=O)NN=C1C[C@@H](O)[C@@H](O)[C@@H]2[C@H]3C(=O)N(Cc4ccc5c(c4)OCO5)C(=O)[C@@H]3CC[C@@H]12	none
Oc1ccc2c3c1O[C@H]1c4[nH]c5ccccc5c4C[C@]4(O)[C@H](C2)N(CC2CC2)CC[C@@]314	Marburg entry 22.4µM, LASV entry inh inconclusive
O=c1cc(-c2ccc(O)cc2)oc2cc(O)c([C@@H]3O[C@H](CO)[C@@H](O)[C@H](O)[C@H]3O)c(O)c12	none
CC(C)(C)[C@]1(O)CCN2C[C@H]3c4ccccc4CCc4cccc(c43)[C@@H]2C1	Marburg entry 11.2µM, LASV entry inh inconclusive
NC(=Nc1ccccc1)NC(=O)c1nc(Cl)c(N)nc1N	Marburg entry inconclusive
CC(C)[C@@H](OCc1ccccc1)[C@H](C)C=NO[C@H](C)c1cn([C@@H]2COC[C@@H]2O)nn1	none
COCCN1C(=O)NC(c2cccc(C(F)(F)F)c2)C(C(C)=O)=C1C (stereo not drawn)	none
CCCCCCCCCCCCCCCC(=O)O[C@@H]1CC(C)=C(/C=C/C(C)=C/C=C/C(C)=C/C=C/C=C(C)/C=C/C=C(C)/C=C/C2=C(C)C[C@@H](OC(=O)CCCCCCCCCCCCCCC)CC2(C)C)C(C)(C)C1	none
COc1ccc2c(c1)CO[C@H]([C@H](O)CO)[C@H]2C=CC#Cc1ccc(C(C)(C)C)cc1	none
COC(=O)[C@@H]1C[C@@H](NC(=O)c2cccc3c(C)c(C)[nH]c23)CN1Cc1cccc2ccccc12	Marburg entry 1.8µM, LASV entry inh 3.5µM
COc1ccc(O[C@H]2C=C[C@@H](c3ccccc3)O[C@H]2CON=C(C)CCN2CCCc3nc(C)c(C)cc32)cc1	Marburg entry inconclusive
CC[n+]1c(-c2ccccc2)c2cc(N)ccc2c2ccc(N)cc21	Marburg entry 8.9µM, LASV entry inh inconclusive
CCCCCCN1C[C@H](O)[C@@H](n2cc(C3CC3)nn2)C[C@H]1c1ccccc1	Marburg entry inconclusive
CNc1ccc(-c2nc3ccccc3s2)cc1	Marburg entry 7.08µM, LASV entry inh 10µM
CCn1c(=O)[nH]c2ccccc21	none
O=S(=O)(O)c1ccc2c(c1)-c1nc-2nc2[nH]c(nc3nc(nc4[nH]c(n1)c1ccc(S(=O)(=O)O)cc41)-c1ccc(S(=O)(=O)O)cc1-3)c1ccc(S(=O)(=O)O)cc21	Marburg entry 1.26µM, LASV entry inh inconclusive
COC(=O)C1(C(=O)OC)C[C@@H]2CON=C2[C@@H]1c1ccccc1	none
C=CCOC(=O)N[C@H](C(C(=O)OC)=C(C)NCc1ccccc1)c1cccc(OC)c1	none
CN(C(=O)Cc1ccc(Cl)c(Cl)c1)[C@H](CN1CCCC1)c1ccccc1	Marburg entry 7.08µM, LASV entry inh 20µM
